From PubChem
Only some compounds are listed: those with a hit (about 6.6% of all), similar ones and a draw of the others.
HepG2 viability: HepG2 cytotoxicity, counter-screen for TGF-b inhibitors | HepG2 CAGA-GFP viability, ATP luminescence, 18 h | Potency, µM (doses to about 46.1 µM), inactives show at the highest dose activity change, negative = cytotoxicity, actives largely listed as cytotoxic | 410,000 compounds, 0.76% hits
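CellTiter-Glo luminescence gave cytotoxicity after 18 hours at 37 degrees C. The cells were HepG2 CAGA-GFP in 1% FBS DMEM, stimulated with 500 pg/mL TGF-beta after compound addition. %Activity was normalised to no-cell wells (complete cell-killing) and DMSO (no toxicity), and curves were fitted and classified.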
HT1080 IDH1KD tx: kills HT-1080 cells with IDH1 knockdown | HT-1080 IDH1 knockdown viability, ATP luminescence, 48 h | Potency, µM (highest dose often 46.1 µM), inactives show at the top dose activity, negative = toxicity, usual class: cytotoxic | 360,000 compounds, 2% hits;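 note: 0% = DMSO wells and -100% = cell-free medium wells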
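In this qHTS, HT-1080 cells depleted of IDH1 are exposed for 48 h at 37 °C to compound titrations. Toxicity is scored from CellTiter-Glo luminescence, with DMSO as full viability and medium alone as none.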
KB-3-1 tox: kills parental KB-3-1 adenocarcinoma cells; 400,000 compounds, 1.4% hits; Potency, µM (series often up to 46.1 µM), hits mostly cytotoxic; AID 1347075; KB-3-1 viability, CellTiter-Glo ATP luminescence, 72 h; note: % is set by controls: 0 for no effect and ±100 for the full control effect; nearly all actives have a fitted effect of over 60% in size
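Parental KB-3-1 viability, qHTS format: 72 h compound exposure, 37 °C; CellTiter-Glo; media-only wells and DMSO plates as controls; concentration-effect fits on corrected data.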
HT1080-NT tox: kills 2HG-producing HT-1080-NT fibrosarcoma cells; HT-1080-NT fibrosarcoma viability, CellTiter-Glo ATP luminescence, 48 h; Potency, µM (series often up to 46.1 µM), without a hit: top-dose activity, negative = less viability, actives largely listed as cytotoxic; 360,000 compounds, 1.6% hits; AID 686970;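 note: NT is the 2HG producing partner of a matched IDH1 knockdown line; 0% = DMSO-treated cells and -100% = media-only wells without cells; nearly all actives have a fitted effect of over 55% in size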
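A 48-hour cytotoxicity screen used HT-1080-NT cells plated 2 hours before compound delivery. ATP-based CellTiter-Glo luminescence measured viability, normalized to DMSO and no-cell controls.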
TGFb inhibitor: inhibitors of TGF-b signaling; Potency, µM (titrated, usually from 46.1 µM), for inactives: top-dose activity, negative = inhibition, actives largely listed as inhibitors; 410,000 compounds, 1.2% hits; HepG2 CAGA-GFP TGF-b/SMAD3 reporter, GFP fluorescence, 18 h; TGF-beta stimulated, 500 pg/mL final; note: % is set by controls: 0 for no effect and ±100 for the full control effect; nearly all actives have a fitted effect of over 65% in size
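Inhibition was scored as loss of TGF-beta-induced (500 pg/mL final, 18 hours, 37 degrees C) GFP in HEPG2 cells carrying a CAGA-GFP reporter, in DMEM with 1% FBS. Well GFP was summed per cell; Activity was normalised to unstimulated and stimulated DMSO wells, then concentration-response fitting.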
KB-V1 MDR tox: kills drug-selected multidrug resistant KB-V1 cells | KB-V1 MDR cells viability, CellTiter-Glo, 72 h | Potency, µM (highest dose often 46.1 µM), most hits filed as cytotoxic | 400,000 compounds, 3.4% hits | AID 1347076; note: % is set by controls: 0 for no effect and ±100 for the full control effect; nearly all actives have a fitted effect of over 60% in size
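Cytotoxicity toward P-gp-expressing KB-V1 cells was determined as loss of CellTiter-Glo luminescence after 72 h at 37 degrees C. Compounds were tested in quantitative HTS format across a concentration range, with curves fitted to normalized data.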
* hit, by the source's call; i = inactive; ? = inconclusive; / = not tested or not shown. Calls come from the whole dose curve; as a rule, active = well fitted curve in the direction sought with a large enough effect; inconclusive = small, poorly fitted or top-dose-only effect, or another doubt; inactive = no such curve, though single readings can be large; an effect the other way counts as inactive or inconclusive. Potency is the fitted concentration of half-maximal effect.

SMILES | HepG2 viability | HT1080 IDH1KD tx | KB-3-1 tox | HT1080-NT tox | TGFb inhibitor | KB-V1 MDR tox
CC(=O)C(=Cc1ccc(-c2ccccc2)cc1)C(=O)c1ccccc1 | / | 23.1µM* | ? | 14.6µM* | / | ?
COc1ccc(OC)c(NC(=O)C(C)n2c(=O)c(-c3ccccc3NC(C)=O)nc3ccccc32)c1 (configuration not stated) | -17.5% | / | i | / | 15.1% | i
CCOc1cc(C(=O)OCC(=O)c2c(N)n(C)c(=O)n(C)c2=O)cc(OCC)c1OCC | 3.3% | 2.9% | i | 2.0% | 0.1% | 18.4µM*
COc1ccccc1-c1nnc(C2CCN(S(=O)(=O)c3ccccc3)CC2)o1 | -1.3% | / | i | / | ? | i
CCC(Sc1nnc2c(n1)[nH]c1ccccc12)C(=O)Nc1nnc(C(C)C)s1 (configuration not stated) | -19.5% | / | i | / | -13.7% | i
CCCCn1c(/N=C/c2ccccc2NS(=O)(=O)c2ccc(C)cc2)nc2ccccc21 | -4.0% | -23.8% | i | -18.6% | 15.8µM* | ?
Cc1cccc(-c2noc(CN(C3CCCCC3)S(=O)(=O)c3ccc(F)cc3)n2)c1 | -11.1% | / | / | / | -19.1% | /
CC(=O)c1ccc2c(c1)N(CCCN1CCC(CCO)CC1)c1ccccc1S2 | -29.3% | / | i | / | 17.5% | ?
C/C=C(/CCC1NCCc2c1[nH]c1ccccc21)[Si](C)(C)C (configuration not stated) | -95.4% | ? | 18.4µM* | ? | ? | 11.6µM*
CCOC(=O)Cc1[nH]nc2c1C(C1C=CCCC1)C(C#N)=C(N)O2 (configuration not stated) | 20µM* | 20.6µM* | i | ? | ? | i
CCC(=O)N1CCc2cc(S(=O)(=O)CCC(=O)NCc3ccccc3Cl)ccc21 | -5.8% | / | i | / | -3.7% | i
COc1ccc(CN2CCN(Cc3ccc4cc(F)ccc4n3)CC2CCO)c(C)c1C (configuration not stated) | -32.5% | 18.4µM* | ? | ? | ? | ?
COc1ccc(CN(C)CC(O)COc2ccc(C(=O)c3ccccc3)cc2)c(OC)c1OC (configuration not stated) | -34.1% | ? | i | 20.6µM* | ? | i
C[C@@H]1CN([C@H](C)CO)C(=O)c2cc(NS(=O)(=O)c3ccc(F)cc3)ccc2O[C@@H]1CN(C)Cc1ccc(Cl)c(Cl)c1 | -100.1% | ? | i | 23.1µM* | 11.2µM* | i
Cc1ccc(C)c(N=Nc2nc3ccccc3n2C)c1 | -53.6% | 7.94µM* | i | 3.98µM* | ? | 14.6µM*
CC1CCN(S(=O)(=O)c2cn(CC(=O)Nc3ccc(F)c(Cl)c3)c(=O)c3ccccc23)CC1 | -23.2% | / | ? | / | ? | i
Cc1ccc(S(=O)(=O)NN=C2CC3CCC2(C)C3(C)C)cc1 (configuration not stated) | -10.7% | -4.3% | i | -5.4% | -1.3% | i
CCN(CC(=O)Nc1ccc2c(c1)OCCO2)Cc1nc2cc(Cl)ccc2c(=O)[nH]1 | -21.8% | -9.6% | i | -10.0% | ? | 20.6µM*
CCn1cc(C(=O)NCc2ccc(Cl)cc2)c(=O)c2cc(S(=O)(=O)N(C)C3CCCCC3)ccc21 | -24.6% | / | i | / | ? | i
CCCc1c(C)c2ccc(O)c(CN3CCN(c4ccc(F)cc4)CC3)c2oc1=O | -23.3% | / | i | / | -10.3% | i
CCOc1ccccc1N1CCN(C(=O)c2cc3c(C)cc(C)cc3[nH]2)CC1 | -3.3% | ? | 18.4µM* | ? | 0.0% | 23.1µM*
O=c1c2c(nc3c(-c4ccc(Cl)cc4)c[nH]n13)CCCC2 | -21.9% | 7.08µM* | ? | ? | ? | i
C[C@H](CO)N1C[C@H](C)[C@@H](CN(C)Cc2ccc(Cl)c(Cl)c2)Oc2c(NC(=O)C3CC3)cccc2C1=O | -39.7% | -4.0% | ? | -29.7% | ? | i
CCOC(=O)CNC(=S)N(Cc1ccc(C)cc1)Cc1ccc(C)o1 | -11.8% | -4.5% | i | 0.3% | -18.0% | 16.4µM*
